Compounds with a hit are over-represented: about 21% of the library has one in this group of screens.
MRP1 act – activates MRP-1. H69AR cells + doxorubicin, viability rescue, CellTiter-Glo. AID 799. 0.61% of 140,000 active. viability increase, % at 10 µM;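 active means viability gain under doxorubicin at or above a set limit, the compound median plus 3 SD, cut at about 4.7% in these data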;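 further: MRP-1 overexpressing cells given doxorubicin 25 µM after compound pretreatment; 18-22 h compound pretreatment then 72 h with doxorubicin before readout; 0% = doxorubicin-only wells and 100% = vehicle-treated cells without doxorubicin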
MRP reversal – reverses drug resistance mediated by MRP; differential viability (reversal), % at 10 µM; AID 602; 0.04% of 85,000 active; H69AR cells + 2 uM doxorubicin, CellTiter-Glo, 72 h;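 active means viability drop by adding the cancer drug above about 55%, with treated viability meeting a 40% cutoff, limit read from the data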;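 further: viability without doxorubicin minus viability with 2 µM doxorubicin for each compound; larger differential means the compound sensitizes cells more to doxorubicin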
CYP2C9 inh – inhibitors of human CYP2C9; inhibition, % at 5 µM; P11712; 20% of 96,000 active; CYP2C9 Supersomes, luciferin-H conversion, luminescence; AID 777;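 active means blocking of liver enzyme CYP2C9 beyond about 50% at 5 µM, limit read from the data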
Target sequence (P11712 whole entry, looked up): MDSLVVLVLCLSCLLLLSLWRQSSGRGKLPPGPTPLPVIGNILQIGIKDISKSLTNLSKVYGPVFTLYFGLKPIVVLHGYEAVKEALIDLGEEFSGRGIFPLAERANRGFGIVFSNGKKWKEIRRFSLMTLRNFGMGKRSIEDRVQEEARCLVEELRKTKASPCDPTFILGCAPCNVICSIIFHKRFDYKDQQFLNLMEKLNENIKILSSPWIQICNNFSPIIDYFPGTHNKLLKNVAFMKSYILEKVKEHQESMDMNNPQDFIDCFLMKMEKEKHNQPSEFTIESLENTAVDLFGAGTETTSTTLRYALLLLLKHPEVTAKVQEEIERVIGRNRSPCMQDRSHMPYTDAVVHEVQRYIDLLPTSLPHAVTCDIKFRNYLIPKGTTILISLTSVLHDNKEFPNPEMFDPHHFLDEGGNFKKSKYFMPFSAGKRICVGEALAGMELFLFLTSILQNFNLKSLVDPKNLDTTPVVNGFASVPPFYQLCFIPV
CYP2C9 activ – increases human cytochrome P450 2C9 activity; P11712; activation factor at 5 µM; 1.4% of 96,000 active; recombinant CYP2C9, luciferin-H conversion, luminescence; active compounds read high; factor 1 = untreated enzyme, 0 = blocked;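 active means activation factor of 2 or more for CYP2C9 at a 5 µM dose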;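 further: 0 = sulfaphenazole-blocked wells and 1 = vehicle-only wells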
CYP2C19 inhib – inhibitors of human CYP2C19 | P33261 | 21% of 96,000 active | inhibition, % at 5 µM | CYP2C19 Supersomes, luciferin-H EGE luminescence, 30 min;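 active means CYP2C19 inhibition above a set limit at 5 µM in the primary screen, cut at about 50% in these data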;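 further: plate controls were negative control wells for no effect and 2.5 mM tranylcypromine positive control for full effect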
CYP2C19 act – increases human CYP2C19 enzyme activity; P33261; recombinant CYP2C19, luciferin-H EGE luminescence; active compounds read high; 0 = fully inhibited enzyme, 1 = untreated enzyme; activation factor at 5 µM; 96,000 tested, under 10 active;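 active means activation factor of at least 2 at 5 µM in the primary screen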;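 further: 0 = wells with 2.5 mM tranylcypromine and 1 = vehicle-only wells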
* marks the source's active call; other numbers are inactive results; x = no result shown.

SMILES	MRP1 act	MRP reversal	CYP2C9 inh	CYP2C9 activ	CYP2C19 inhib	CYP2C19 act
COc1ccc(-c2nc(-c3ccc(Br)o3)no2)cc1OC	3	x	41	0.6	-9	1.1
COc1cccc(OC)c1-c1nn2c(-c3cc(-c4ccccc4)n[nH]3)nnc2s1	-2	x	57*	0.4	56*	0.4
O=C(CSc1nc2cc(Cl)ccc2s1)c1cc2ccccc2o1	0	x	6	0.9	-7	1.1
COc1ccc(NC(=S)Nc2ncccc2C)c(OC)c1	-4	x	14	0.9	76*	0.2
Cc1ccc(N(CC(=O)Nc2ccccc2-c2ccccc2)S(=O)(=O)c2ccccc2)c(C)c1	-1	x	x	x	x	x
CCN(Cc1cc2cc(OC)ccc2[nH]c1=O)C(=O)Cc1ccc(OC)cc1	-2	1	19	0.8	43	0.6
Fc1ccccc1NC(=S)N1CCN(Cc2ccccc2)CC1	1	x	x	x	x	x
CNc1nc(C)c(C#N)c(-c2ccccc2)c1C(C)=O	-2	2	33	0.7	55*	0.5
O=C1C(=O)N(CNc2ccccn2)c2ccccc21	-4	x	-5	1.1	9	0.9
CCOC(=O)N1CCC(NC(=O)CN(C)S(=O)(=O)c2cc3c(cc2Cl)NC(=O)CO3)CC1	-1	15	56*	0.4	-4	1
O=C(NCCc1ccc(Cl)cc1)/C(=C/c1cccnc1)NC(=O)c1ccccc1	-1	x	x	x	x	x
Cc1c(Cl)c([N+](=O)[O-])nn1CC(=O)NC(C)C1CC2CCC1C2 (stereo unspecified)	-4	x	24	0.8	59*	0.4
CCOC(=O)C(C)c1ccc2cc(OC)ccc2c1 (stereo unspecified)	-3	11	-28	1.3	52*	0.5
COc1ccc(C2=NO[C@@H]3[C@@H]4C[C@@H]([C@H]5C(=O)N(c6ccc7c(c6)OCO7)C(=O)[C@@H]45)[C@H]23)cc1OC	-2	x	x	x	x	x
N#Cc1ccc(Cl)cc1NC(=O)COC(=O)[C@H](CCC(N)=O)NC(=O)c1ccc(F)cc1	-3	x	x	x	x	x
O=C(Nc1ccc(CN2CCOCC2)cc1)c1cc2ccccc2oc1=O	x	-1	x	x	x	x
CCOC(=O)N1CCC2(CC1)C(C#N)=C(N)Oc1c2sc2nc(C)cc(C)c12	-2	-22	47	0.5	46	0.5
COc1ccccc1NC(=O)c1ccc2nc(-c3ccccc3)c(-c3ccccc3)nc2c1	-3	x	-60	1.6	7	0.9
C=C1CSc2nc3ccccc3c(=O)n21	-1	4	-7	1.1	-3	1
CSc1nc(C)cc(SCC(=O)Nc2ccccc2)n1	-3	9	67*	0.3	90*	0.1
COc1cc(OC)nc(NC(=O)CSc2nc3ccccc3o2)n1	-1	5	-19	1.2	86*	0.1
COc1ccc(NC(=O)Cc2cccs2)c(OC)c1	-1	-13	10	0.9	79*	0.2
N/C(=N\c1nc2c(c(=O)[nH]1)CCCC2)Nc1ccccc1Sc1ccccc1	-3	4	63*	0.4	46	0.5
CCN(CC)S(=O)(=O)c1cccc(-c2nnc(SCCOc3ccccc3C)o2)c1	-1	x	-65	1.6	90*	0.1
O=C(CSc1nnc(Nc2ccccc2)s1)Nc1cccc(S(=O)(=O)N2CCCCC2)c1	1	x	x	x	x	x
SMILES	MRP1 act	MRP reversal	CYP2C9 inh	CYP2C9 activ	CYP2C19 inhib	CYP2C19 act
CCOC(=O)C1=C(C)NC(=O)NC1c1ccc2c(c1)OCO2 (stereo unspecified)	-1	0	32	0.7	43	0.6
COc1ccc(OC)c(NC(=O)CSc2nnc(N)s2)c1	-2	13	32	0.7	50*	0.5
O=C(NC1CCCCC1)C1CC=CCC1C(=O)OCC(Cl)=C(Cl)Cl (stereo unspecified)	0	4	34	0.7	17	0.8
COc1ccc(CNC(NC(=O)c2ccccc2)(C(F)(F)F)C(F)(F)F)cc1	-3	x	x	x	x	x
COc1ccc(C2CCCN2C(=O)Nc2ccccc2)cc1OC (stereo unspecified)	2	1	-37	1.4	72*	0.3
Cc1cccc(NC(=O)CCC(=O)N/N=C/c2cc([N+](=O)[O-])ccc2O)c1	4.9*	x	x	x	x	x
Cc1ccc(N2CCN(CC3CC=CCC3)CC2)cc1 (stereo unspecified)	0	-15	5	0.9	60*	0.4
COc1ccc(Cn2nnnc2C(C(C)C)N(Cc2ccco2)Cc2cccs2)cc1 (stereo unspecified)	-3	-16	66*	0.3	56*	0.4
Cc1cc(C(=O)OCC(=O)Nc2cc(C)on2)c2ccccc2n1	-3	4	21	0.8	56*	0.4
CCOC(=O)Cn1nnnc1C(C(C)C)N(Cc1cccs1)Cc1cc2cc(C)ccc2[nH]c1=O (stereo unspecified)	-2	-12	64*	0.4	84*	0.2
CCn1nnnc1-c1ccc(OC)c(S(=O)(=O)NCCc2ccccc2)c1	-2	8	68*	0.3	89*	0.1
Cc1cccc(-n2c(SCC(=O)NC3CCCC3)nnc2-c2ccoc2C)c1	-2	0	x	x	x	x
Cc1ccc(Cn2ccc(NC(=O)c3c(-c4ccccc4Cl)noc3C)n2)cc1	1	6	52*	0.5	25	0.7
Cc1ccccc1Cn1nnc(C(=O)Nc2cccc(C)c2C)c1N	-1	2	-35	1.4	54*	0.5
COc1ccccc1-c1nc(C#N)c(N2CCc3ccccc3C2)o1	5.3*	12	75*	0.3	84*	0.2
CC(C)OC(=O)c1cccc(NC(=O)c2ccccc2)c1	0	-15	x	x	x	x
COc1ccc(C(=O)n2nc(C)cc2C)cc1Br	-1	2	8	0.9	70*	0.3
CC(C)C(c1nnnn1C1CCCC1)N1CCN(C(=O)c2ccco2)CC1 (stereo unspecified)	-2	8	50*	0.5	5	1
COc1ccccc1NC(=O)C1C2C=CC(O2)C1C(=O)O (stereo unspecified)	-2	8	8	0.9	4	1
Cc1cc(=O)oc(C)c1C(=O)OCC(=O)c1ccccc1	-1	-3	12	0.9	39	0.6
CCOC(=O)c1c(NC(=O)Cc2cccs2)sc(C(=O)NC2CCCC2)c1C	1	-5	29	0.7	9	0.9
CNC(=O)c1ccccc1S(=O)(=O)c1ccccc1C#N	0	x	10	0.9	13	0.9
CC(=O)Nc1sc(C)c(C)c1C(=O)OC(C)C	0	x	x	x	x	x
COc1cccc(C(=O)Nc2ccccc2N2CCCC2)c1	0	25	26	0.7	69*	0.3
CCOC(=O)CN/C=C(\C#N)c1ccccc1	-1	x	x	x	x	x
CCN(CCCNC(=O)CN(C)S(=O)(=O)c1cccc2nsnc12)c1cccc(C)c1	-1	14	74*	0.3	27	0.7
COC(=O)c1ccccc1NC(=O)c1cnn2c(C(F)F)cc(C3CC3)nc12	-1	x	14	0.9	-8	1.1
